The whole screen tested about 330,000 compounds, of which about 1,500 (0.45%) were called active. Not shown: some 6% with an inconclusive outcome. The entries come from a sample that favours actives as a whole. Unmarked numbers belong to inactive results. Calls follow the shape of the full dose curve; tested in A549 cells.
Assay: qHTS for Stage-Specific Inhibitors of Vaccinia Orthopoxvirus: Venus Reporter Primary qHTS; also: nearly all actives have a fitted effect of over 30% in size
Settings: Vaccinia virus Venus reporter expression, fluorescence; series mostly up to 36.5 µM; activity change, negative = inhibition: at the top concentration
% is scaled to controls: 0 for no effect and ±100 for the full control effect; potency is read from the fitted curve at half-maximal effect.

SMILES	activity change, negative = inhibition	Potency
Cc1ccccc1-c1ccc(Nc2ccc(C(=O)N3CCOCC3)cc2)nn1	-11.8%	
Cc1cc(Br)cn2c(Cc3ccccc3C(F)(F)F)c(C3CCCCC3)nc12	-2.66%	
Cc1nc2c(OCc3ccc(Cl)cc3)cccn2c1N(C)Cc1cccs1	-19.4%	
CN(C)Cc1cn(-c2ccccc2)nc1-c1ccccc1	-25.3%	
CCc1nc2c(OCc3ccc(C(=O)OC)cc3)cccn2c1N(C)C(=O)C(C)C	-10.2%	
CN(C(=N)N)c1ccc(/C=C2\C=Cc3ccccc32)cc1	-17.4%	
Cc1cccc(-c2nnc(SC(C)C(=O)Nc3ccccc3)n2C)c1 (stereo not given)	-13.2%	
C=CC[C@@H](CC(=O)N[C@H](CO)Cc1ccccc1)C(=O)N[C@H](C)COC(=O)[C@@H](CC=C)Cc1ccc(F)cc1	-16.5%	
Cc1ccc(C(=O)Nc2nc3ccc(Cl)cc3s2)o1	-7.19% [at 7.34 µM]	
CC(C)C[C@@H]1Cc2[nH][nH]c(=O)c2[C@H](CCc2ccccc2)O1	-11.9%	
CC(=O)Nc1cccc(-c2cc(NC(C)=O)c3ncc(-c4ccccc4)n3c2)c1	-4.03%	
CCN(CC)c1ccc(/C=C/c2c(C)cnc3ccc(C)cc23)cc1	-14.2%	
CN(C)C1=C2C=CC=CC2/C(=C2/C=Cc3ccccc32)C=C1 (stereo not given)	-11.3%	
CCOc1ccc(NC(=O)CSc2nnc3c(n2)[nH]c2ccc(S(=O)(=O)N4CCOCC4)cc23)cc1	-23.5%	
COC(=O)C1(C(=O)OC)C/C=C\CN(S(=O)(=O)c2ccccc2[N+](=O)[O-])CCC1	5.58%	
CCOP(=O)(OCC)C(Cc1ccccc1)N=C(c1ccccc1)c1ccccc1 (stereo not given)	11.1%	
CCOc1cc(N2CCOCC2)c(OCC)cc1NC(=O)c1cc(C)nc2ccccc12	-7.77%	
CCCCCCCCCCOC(=O)Cn1c(COc2cccc(OC)c2)[n+](C)c2ccccc21		11.2 µM (active)
COC(=O)C1CCCCN1Cc1ccc2c(c1)CN(Cc1cc(OC)c3c(c1)OCO3)CCO2 (stereo not given)	-4.65%	
COC(=O)c1ccc(NC(=O)CSc2nnc(CNc3ccc(OC)cc3)n2C)cc1		12.6 µM (active)
NC(c1csc(NC(=O)Nc2cccc(C(F)(F)F)c2)n1)C1CCCCC1 (stereo not given)		10 µM (active)
O=C(Nc1ccc2c(c1)OCCO2)C(C1CC1)N1CCC(Cc2ccccc2)CC1 (stereo not given)	1.13%	
C#CCOCCOCCOCCNc1nc(N2CCN(C(=O)Cn3cc(CCO)nn3)CC2)nc(N2CCN(C(=O)Cn3cc(CCCN=C(N)N)nn3)CC2)n1	-1.69%	
CC(C)(C)NC(=O)C(CCc1ccccc1)n1c(=O)c(-c2ccccc2)nc2ccccc21 (stereo not given)	-12%	
COc1ccc(-c2cc3nc(NCCOc4ccccc4)ccn3n2)cc1	-8.89%	

SMILES	activity change, negative = inhibition	Potency
CCN1CCC(O)(/C=C/c2ccc(C)cc2)C(C(=O)/C=C/c2ccc(C)cc2)C1 (stereo not given)		17.8 µM (active)
COc1ccc(Br)c(Cn2c(C)c(C(=O)NCc3cccs3)sc2=O)c1	-4.37%	
Cc1cnc(CNc2nc(-c3cccnc3)nc3ccccc23)cn1	0%	
NCCCCC(C(=O)O)N(C(=O)OCc1ccccc1)C(=O)OCc1ccccc1 (stereo not given)	-4.22%	
COC(=O)[C@@]12C[C@@H](CC(=O)N3CCCCC3)C(=O)N(Cc3ccc4c(c3)OCO4)C1=CCC(C)(C)C2	-19.4%	
NC(c1ccccc1)c1csc(NC(=O)Nc2cccc(C(F)(F)F)c2)n1 (stereo not given)		11.2 µM (active)
CCC(C)(O)C(=O)OC1C(=O)OC2CC3C(C)=CC(=O)C(O)C3(C)C3C4(O)OCC23C1C(C)C4O (stereo not given)		0.316 µM (active)
O=S(=O)(Nc1n[nH]c(C(F)(F)F)n1)c1ccccc1	-0.63%	
COc1cc(NC(=O)c2[nH]cnc2C(N)=O)cc(C(=O)Nc2cccc(C(F)(F)F)c2)c1		10 µM (active)
CN[C@H]1C[C@H]2c3cc(Oc4ccccc4C)ccc3CCN2C(=O)[C@H]1[C@H](C)O	-0.143%	
COC(=O)c1ccc2nc(-c3ccc(F)cc3)c(Cc3ccc(C)cc3)n2c1	-7.97%	
O=Cc1cn(-c2ccccc2)nc1-c1ccccn1	-11.6%	
N=C1c2ccccc2-c2ccccc21	-6.01%	
COc1cc(OC)c(/C=C/c2ccnc3ccccc23)c(OC)c1	-21.1%	
Cc1oc2c(c1C(=O)N1CCOCC1)C(=O)c1ccccc1C2=O		3.16 µM (active)
CC=CCn1c(SCCCc2ccccc2)nc2c1c(=O)[nH]c(=O)n2C	-14.7%	
Cc1ccc(C(=O)O)cc1NC(=O)c1ccc(Cn2nc(C)c(Cl)c2C)o1	-7.79%	
CC1(C)OC(=O)C2=C(C[C@@H](C3CCCCC3)O[C@@H]2c2ccc(Cl)cc2)O1	-0.804%	
C/C(=N\NC(=O)Cc1ccc(Br)cc1)c1cccnc1	-10.3%	
CCOc1ccc2nc(N3CCCN(CCCn4cccn4)CC3)nc(C)c2c1	-19.6%	
C=CCC[C@H](Cc1ccc(F)cc1)C(=O)OC[C@@H](NC(=O)[C@@H](CC=C)CC(=O)N[C@H](CO)Cc1ccccc1)C(C)(C)C		11.2 µM (active)
Clc1ccc(Cn2ncc3c(NCc4cccnc4)ncnc32)cc1		8.91 µM (active)
C/C(CC1CC(C)(C)OC1=O)=N/Nc1nc(-c2ccccc2)cs1 (stereo not given)	-10.7%	
COc1ccc(OC)c(NC(=O)c2sc3nc(C)cc(C)c3c2N)c1	-20.7%	
O=C1NC[C@H](Cc2ccc(O)cc2)N(C[C@H]2CCCN2C[C@H](Cc2ccccc2)N2C[C@H](Cc3ccccc3)N(CCc3ccccc3)C(=O)C2=O)C1=O	-2.33%	
